For 35 compounds, z-score results are on record in PubChem BioAssay.

The assay is described as follows: MM1S cell viability effects, profiling panel, calcein-AM fluorescence, 48 h, basal (AID 1165).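 Also: viability of MM1S multiple myeloma cells under basal unstimulated conditions; test concentration not given here.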 The following applies: higher = more signal.
Regarding `CCCC[C@@H](O)C1=C(COC)Cn2c(=O)n(-c3ccccc3)c(=O)n2[C@H]1CO`, the z-score was 0.103. In the case of `CCN(CC)c1ccc(N2CC=CC34O[C@@H]5C=CCOC(=O)[C@@H]5[C@H]3C(=O)N(CCCO)[C@@H]4C2=O)cc1` (stereo not given in full), the z-score is 1.8. `COCCOC(=O)N1C(=O)[C@@]2(c3cc(C#CCC(C(=O)OC)C(=O)OC)ccc31)[C@H](c1ccc(OCCO)cc1)N1[C@H](c3ccccc3)[C@H](c3ccccc3)OC(=O)[C@H]1[C@@H]2C(=O)N1CCCCCCC1`: the z-score was -0.169. Regarding `CCOC(=O)C1=CC[C@@H](c2ccc(F)cc2)N(S(=O)(=O)c2ccc(C)cc2)[C@H]1c1ccc([N+](=O)[O-])cc1`, the z-score is -0.724. As for `COC(=O)c1c(CC[C@@H](CO)NC(=O)N[C@@H](Cc2ccccc2)Cn2cc(-c3cncn3C)nn2)oc(C(C)=O)c1C(=O)OC`, the z-score is 0.732. Regarding `O=C(NCCO)C1=C[C@H](Oc2ccccc2I)[C@@H](O)[C@H](NCc2ccc(F)cc2)C1`, the z-score was -0.217. The figure for `CCCCN1CC=CC23O[C@@H]4/C=C\CCC(C)OC(=O)C4[C@H]2C(=O)N(C(C)CO)[C@@H]3C1=O` (stereo not given in full) is 0.646; for `CC(C)C[C@@H]1NC(=O)C([C@@H](C)OCc2ccccc2)NC(=O)[C@@]23C(=O)N[C@@H](Cc4ccccc4)C2[C@H](C)[C@@]2(C)O[C@H]2C3/C=C/CC/C=C/CNC1=O` (stereo not given in full) it is -1.31.

As for `COCCOC(=O)N1C(=O)[C@@]2(c3cc(C#CCCO)ccc31)[C@H](C(=O)N1CCc3cc(OC)c(OC)cc3C1)[C@H]1C(=O)O[C@H](c3ccccc3)[C@H](c3ccccc3)N1[C@@H]2c1ccccc1OCCO`, the z-score is 1.1. With `COc1ccc([Si](C)(C)[C@H]2[C@H](CC(=O)N3Cc4ccccc4C[C@H]3CO)O[C@@]3(C(=O)N(Cc4cccc(N5C(=O)c6cccc7cccc5c67)c4)c4ccccc43)[C@@H]2C)cc1`, the z-score was -2.54. Regarding `CN1C(=O)C2C(C1=O)C1C=C(c3ccc(CO)cc3)C2C(c2cccs2)N1C` (stereo not given), the z-score was -0.88.

In the case of `CC(C)CNC(=O)[C@@]1(C)c2ccccc2C(=O)N(Cc2cc(F)cc(C(F)(F)F)c2)[C@H]1c1ccc(CO)cc1`, the z-score was 0.545. As to `COc1ccc([Si](C)(C)[C@H]2[C@H](CCO)O[C@@]3(C(=O)N(Cc4ccc(N5CCOC5=O)cc4)c4ccccc43)[C@@H]2C)cc1`, the z-score was -2.54. The figure for `CCCC=C(CCC)[C@@H](NC(=O)c1ccco1)c1ccc(C(=O)OC)cc1` is -3.26; for `CO[C@H]1O[C@H](CO)[C@@H](OC(=O)Nc2ccc(C(F)(F)F)cc2)[C@H](OC(=O)Nc2ccccc2-c2ccccc2)[C@@H]1OC(=O)Nc1ccccc1-c1ccccc1` it is -0.413. For the compound `CC[C@H](C)C(=O)O[C@H]1CC[C@]2(C)C3=C(CCC2C1(C)C)[C@]1(C)CC[C@H]([C@H](C)CCCC(C)C)[C@@]1(C)CC3` (stereo not given in full), the z-score is 0.223. As for `COCCn1c(C(=O)N2CCCC2)cc2c1C[C@H]1CN(C(=O)c3ccccc3)[C@@](Cc3ccccc3)(C(=O)OC)[C@@H]21`, the z-score was 0.0841. The figure for `C[C@]1(C(=O)NCC(F)(F)F)c2ccccc2C(=O)N(Cc2ccc(OC(F)(F)F)cc2)[C@H]1c1ccc(CO)cc1` is 0.0863; for `CN(C)CCCNC(=O)[C@@H]1c2ccccc2C(=O)N(C2Cc3ccccc3C2)[C@H]1c1ccc(CO)cc1` it is -0.233. As to `Cc1c(NC(=O)/C(C#N)=C/c2ccc(Cl)cc2)c(=O)n(-c2ccccc2)n1C`, the z-score is 0.69.

For `C=CCC(OC(C)=O)[C@@H]1[C@@H](N(Cc2ccc(-c3ccccc3)cc2)C(=O)c2cccc3ccccc23)c2cc(OCCCO)ccc2N1C(=O)c1ccc2ccccc2c1` (stereo not given in full), the z-score is -0.679. For the compound `COCCOC(=O)N1C(=O)[C@@]2(c3ccccc31)[C@H](c1ccc(OCCO)cc1)N1[C@H](c3ccccc3)[C@H](c3ccccc3)OC(=O)[C@H]1[C@@H]2C(=O)N1CCN(c2ncccn2)CC1`, the z-score was -1.12.

With `C=C(/C(=C/C[C@@H](OC(C)=O)c1ccccc1OCCO)c1cc(C(=O)OC)ccc1OC)C(C)C`, the z-score was -3.21. Take `CCCC[C@H]1OB(O)C[C@H]2C1=C(COC)C[C@H]1C(=O)C=CC(=O)[C@H]12`: the z-score was -3.25. The figure for `COc1ccc(NC(=O)O[C@H]2[C@H](OC(=O)Nc3ccc4c(c3)OCO4)[C@H](OC(=O)Nc3ccc4c(c3)OCO4)[C@@H](OC)O[C@@H]2CO)cc1` is -0.714. On to `C=CCN1C(=O)[C@]2(O[C@H](CCO)[C@@H]([Si](C)(C)c3ccc(OC)cc3)[C@@H]2C)c2ccccc21`, for which the z-score was -2.7. For the compound `COC(=O)[C@]1(CO)N=C(c2ccc(OCCCO)cc2)O[C@@H]1c1ccccc1CN=[N+]=[N-]`, the z-score was 0.28. Take `COc1cccc(OC)c1C(=O)O[C@H]1[C@@H]2OC(=O)[C@H](Cc3cccc(Br)c3)C/C=C/C[C@@H](Cc3cccc(Br)c3)C(=O)O[C@H]2[C@@H](OC)O[C@@H]1CO`: the z-score is -2.6. Regarding `COCCOC(=O)N1C(=O)[C@@]2(c3cc(C#CC4(O)CCCCCC4)ccc31)[C@H](C(=O)NC[C@H](O)c1ccccc1)[C@H]1C(=O)O[C@H](c3ccccc3)[C@H](c3ccccc3)N1[C@@H]2c1ccc(O)cc1`, the z-score was -1.75. For `O=C1C2C=CC(C(O)c3ccc([N+](=O)[O-])cc3)N(Nc3ccccc3)C2C(=O)N1c1ccccc1` (stereo not given), the z-score was 0.323. Take `C=C(CCCC)C(=O)CC[C@H](OC(C)=O)c1ccccc1OCCO`: the z-score was -3.29.

Consider `C=C(COC)/C(=C/C[C@H](OC(=O)c1ccncc1)c1ccc(OCCO)cc1)c1cc(C(=O)OC)ccc1OC`, for which the z-score was -1.18. On to `COC(=O)[C@@]1(Cc2ccc(OC)cc2)[C@@H]2[C@@H](CC(=O)[C@H]2CC(=O)C(=O)N2CCCC2)CN1C(=O)c1ccccc1`, for which the z-score was -2.61. `CCOC(=O)C[C@H]1[C@H](OC(=O)c2ccc(-c3ccccc3)cc2)[C@@H](NC(=O)CC(C)C)c2cc(OCCCO)ccc2N1C(=O)Cc1ccc(OC)cc1`: the z-score is -1.7. As for `C=CCN1C(=O)[C@]2(O[C@H](CCn3cc([C@H](O)c4ccccc4)nn3)[C@@H]([Si](C)(C)c3ccc(OC)cc3)[C@@H]2C)c2cc(N3C(=O)c4cccc5cccc3c45)ccc21`, the z-score was -1.4.
